Compound activity (PubChem BioAssay)
Sampled rows, rich in hits. Any-hit rate of the full collection: about 1.1%.
beta cell repl – inducers of MIN6 beta-cell proliferation, primary screen, ATP luminescence, uHTS; AID 2380, 2010; 0.29% of 330,000 active; MIN6 cells proliferation, ATPlite luminescence, 48 h; cells starved in 0.2% serum; 100% = growth in 10% serum; proliferation, % at 10 µM;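 active = compounds whose signal lies at least 3.5 SD above the mean of all wells on their plate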;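 note: 0% = DMSO-treated cells in low-serum medium and 100% = 10% serum control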
A3G deaminase – APOBEC3G DNA deaminase inhibitors, primary screen, biochemical, fluorescence, single-stranded DNA substrate, uHTS; 0.28% of 330,000 active; recombinant A3G, ssDNA deamination FAM/TAMRA fluorescence; inhibition, % at 20 µM; AID 493012, 2011;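 active = inhibition of at least 40% at 20 µM, with no more than 30% in the related APOBEC3A deaminase screen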;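 note: plate controls were DMSO wells with A3G for no effect and wells lacking A3G enzyme for full effect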
Target sequence (Q9HC16 whole entry, looked up): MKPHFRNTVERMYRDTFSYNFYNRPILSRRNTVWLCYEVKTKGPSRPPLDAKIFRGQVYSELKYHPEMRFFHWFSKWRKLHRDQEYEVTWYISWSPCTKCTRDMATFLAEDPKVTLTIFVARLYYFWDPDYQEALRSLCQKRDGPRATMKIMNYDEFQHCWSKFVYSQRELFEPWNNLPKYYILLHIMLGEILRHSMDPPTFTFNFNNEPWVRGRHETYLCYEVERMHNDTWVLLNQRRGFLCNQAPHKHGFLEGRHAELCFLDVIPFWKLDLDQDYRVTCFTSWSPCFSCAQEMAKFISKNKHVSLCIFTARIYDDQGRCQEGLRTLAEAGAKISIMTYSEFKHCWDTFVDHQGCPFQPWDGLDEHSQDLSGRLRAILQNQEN
APOBEC3A inh – APOBEC3A ssDNA deaminase inhibitors, primary screen, selectivity assay for APOBEC3G inhibitor project, biochemical, FAM/TAMRA oligo cleavage fluorescence; DNA dC->dU-editing enzyme APOBEC-3A (Homo sapiens), P31941; recombinant A3A, FAM/TAMRA ssDNA deamination fluorescence; inhibition, % at 20 µM; 0.41% of 330,000 active;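 active = at least 40% inhibition at 20 µM here, with at most 30% in a related deaminase screen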;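 note: plate controls were A3A with DMSO for no effect and wells lacking A3A enzyme for full effect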
A1 inh – caspase 3/7 activation in MEF A1-2A-BIM cells, primary screen, A1 inhibitor project, cell-based, luminescence, HTS. Caspase-Glo 3/7 luminescence, 3 h; percent of clofoctol response, vehicle zero. caspase activation, % (concentration not given with the values). 0.066% of 330,000 active. AID 2462, 2010;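 active = over half of replicate activation scores above 10%, or exactly half above 10 with the replicate mean above 10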
A3A conf – APOBEC3A deaminase inhibitors, retest, confirmation, selectivity assay for APOBEC3G inhibitor project, biochemical, single concentration, fluorescence readout; recombinant A3A, ssDNA deaminase UDG fluorescence assay; inhibition, % at 20 µM; AID 493151, 2011; shares compounds with APOBEC3A inh; 63% of 1,400 active;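 active = inhibition reaching a set limit, 80% of the first screen's cutoff, at 20 µM in any replicate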;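 note: plate controls were DMSO wells with A3A for no effect and wells lacking A3A enzyme for full effect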
UDG A3A counter – E. coli UDG inhibitors, confirmation, counter-screen for APOBEC3A inhibitor project, biochemical, single concentration, fluorescence, FAM/TAMRA oligo; UDG counterscreen, FAM/TAMRA uracil oligo fluorescence; inhibition, % at 20 µM; 1,000 tested, under 10 active; shares compounds with APOBEC3A inh; call rule not given here
* = called active by the depositor; · = not tested or not shown.

SMILES	beta cell repl	A3G deaminase	APOBEC3A inh	A1 inh	A3A conf	UDG A3A counter
N#Cc1ccccc1Sc1ccccc1N	0	-6	-2	1	·	·
Cc1ccc(C)c(NC(=O)CCc2nnc3ccc(N4CCCCC4)nn23)c1	2	-3	0	0	·	·
O=C(NC1CCN(Cc2ccccc2)CC1)c1cccc(S(=O)(=O)Nc2ccc(F)cc2)c1	-3	-8	-4	1	·	·
COC(=O)/C=C1/S/C(=N/NC(=O)c2ccccc2C)NC1=O	1	-7	53*	1	2	-2
CCN1CCN(c2ccc(NC(=O)c3ccc(OC)c(S(=O)(=O)N4CCCC4)c3)cc2)CC1	6	7	15	1	·	·
O=C(COc1ccccc1Cl)N1CCN(c2ccccn2)CC1	-2	7	42*	0	2	·
CC(=O)Nc1ccc2nc(SCC(=O)NCCOc3ccccc3)sc2c1	2	3	-2	0	·	·
COc1ccc2c(/C=C/c3cc[n+](C)cc3)c[nH]c2c1	-5	12	45*	1	61*	3
CC(=O)c1c(C)cc(C)c(CSc2ccccn2)c1C	-2	15	59*	2	58*	1
CC(=O)Oc1c(C)c(C)c2c(c1C)CC[C@@](C)(CCC[C@H](C)CCC[C@H](C)CCCC(C)C)O2	-3	-5	0	0	·	·
COc1cccc(CNC(=O)c2cccc(S(=O)(=O)N3CCN(C)CC3)c2)c1	5	12	68*	0	50*	1
CC(=O)Nc1nnc(SCC(=O)NCCOc2ccccc2)s1	-1	26	57*	0	63*	-2
COc1ccc(N(C(=O)c2cnccn2)C(C(=O)NC2CCCCC2)c2ccccc2)cc1 (stereo not drawn)	-1	-1	-6	2	·	·
CCN1CCN(c2ccc(S(=O)(=O)N3CCCCC3)cc2NC(=O)c2ccc(F)cc2)CC1	0	16	36	2	·	·
CCN1C(=O)[C@@H]2Cc3c([nH]c4ccccc34)C(c3cc(OC)c(OC)c(OC)c3)N2C1=S (stereo partly drawn)	1	-10	59*	2	-8	-6
COc1ccc(CNC(=O)c2cccc(S(=O)(=O)N3CCN(C)CC3)c2)cc1	-1	-9	-4	0	·	·
CC(C)n1c(SCC(=O)Nc2nncs2)nnc1-c1ccco1	5	23	66*	0	53*	-2
O=C(N/N=C/c1ccc2c(c1)OCO2)c1ccc2c(c1)OCCO2	-4	-10	6	1	·	·
CCOc1ccc(OCCCC(=O)N2CCN(S(=O)(=O)c3ccc(Cl)cc3)CC2)cc1	0	15	70*	1	77*	-2
COc1ccc(S(=O)(=O)N2CCCCC2)cc1NC(=O)CCCNC(=O)c1ccc(Cl)cc1	6	-5	21	0	·	·
C=CCNC(=O)/C(C#N)=C/c1c(N2CCN(c3ccc(OC)cc3)CC2)nc2c(C)cccn2c1=O	3	-5	-3	0	·	·
COc1ccccc1OCCSc1nnc(CNC(=O)c2ccco2)n1C	0	6	48*	1	27	·
Cc1cc(C)n2nc(/C(C#N)=C/c3ccccn3)c(C#N)c2n1	-5	-5	-1	0	·	·
CCN1CCN(c2ccc(S(=O)(=O)N3CCOCC3)cc2NC(=O)/C=C/c2ccc([N+](=O)[O-])cc2)CC1	-7	1	43*	-1	48*	-4
CCCCN(C(=O)c1c(CC)noc1C)c1c(N)n(CCCC)c(=O)[nH]c1=O	-3	0	44*	0	23	-2
CCN1C(=NCc2ccc(OC)cc2)N[C@@H](c2ccccc2)C(C(=O)OC)=C1C	-4	12	92*	2	66*	-3
Cc1nc2ccccc2c(=O)n1/N=C/c1c(O)ccc2ccccc12	0	-3	-2	1	·	·
COc1ccc(/C=C2\C(=O)NCC(=O)N2C)cc1	-5	14	52*	1	75*	-3
